Among the data in the supplement of paper PMC6411743 are NP40-soluble protein abundance values, retold here.

Compound in this experiment: Nc1nc2c(ncn2[C@@H]2O[C@H](COP(=O)(O)OP(=O)(O)OP(=O)(O)O)[C@@H](O)[C@H]2O)c(=O)[nH]1 [guanosine triphosphate]
In words: NP40-soluble protein abundance relative to vehicle (solubility fold change) (ratio); higher = more soluble protein in presence of GTP. As to the method: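 Solubility proteome profiling in Jurkat crude lysate. Lysate was treated with Mg-GTP (0.1-10 mM) for 10 min at room temperature and 3 min at 37 °C, then solubilised with 0.8% NP40 and benzonase, followed by ultracentrifugation. Proteins were quantified by TMT10 LC-MS/MS; the value is the NP40-soluble abundance relative to the NP40-processed vehicle, from 3 independent experiments.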

± gives the standard deviation of the averaged measurements. Targets with the largest changes are over-represented here; the source holds about 5,400 in all.

Chain of UniProt O43181 (O43181 whole entry): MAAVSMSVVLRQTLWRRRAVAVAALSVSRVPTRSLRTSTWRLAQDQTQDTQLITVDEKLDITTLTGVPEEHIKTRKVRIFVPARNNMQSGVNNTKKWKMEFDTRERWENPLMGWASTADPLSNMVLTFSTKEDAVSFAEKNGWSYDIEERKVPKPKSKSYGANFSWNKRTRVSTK
Chain of UniProt O75582 (O75582 whole entry, looked up, one chain of several): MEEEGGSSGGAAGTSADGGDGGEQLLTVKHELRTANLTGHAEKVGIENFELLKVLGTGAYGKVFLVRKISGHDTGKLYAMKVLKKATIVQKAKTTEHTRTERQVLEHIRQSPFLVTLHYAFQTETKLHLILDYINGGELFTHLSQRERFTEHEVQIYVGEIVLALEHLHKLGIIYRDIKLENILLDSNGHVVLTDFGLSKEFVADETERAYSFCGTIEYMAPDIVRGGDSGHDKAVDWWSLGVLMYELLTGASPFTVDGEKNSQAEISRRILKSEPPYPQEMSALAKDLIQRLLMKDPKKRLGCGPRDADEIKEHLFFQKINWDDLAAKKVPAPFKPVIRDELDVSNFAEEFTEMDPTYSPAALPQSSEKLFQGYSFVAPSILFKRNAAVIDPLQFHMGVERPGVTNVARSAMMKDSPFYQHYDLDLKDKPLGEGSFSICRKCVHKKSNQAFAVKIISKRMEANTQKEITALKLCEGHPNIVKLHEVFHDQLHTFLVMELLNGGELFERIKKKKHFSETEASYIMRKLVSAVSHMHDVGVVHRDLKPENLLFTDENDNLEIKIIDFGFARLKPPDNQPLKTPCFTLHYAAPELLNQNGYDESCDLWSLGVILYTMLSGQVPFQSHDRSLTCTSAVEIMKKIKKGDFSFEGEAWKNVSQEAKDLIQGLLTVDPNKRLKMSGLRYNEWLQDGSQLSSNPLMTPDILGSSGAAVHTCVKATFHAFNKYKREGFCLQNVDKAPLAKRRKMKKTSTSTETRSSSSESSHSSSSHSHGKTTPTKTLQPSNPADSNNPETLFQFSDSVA
Chain of UniProt P17029 (P17029 whole entry): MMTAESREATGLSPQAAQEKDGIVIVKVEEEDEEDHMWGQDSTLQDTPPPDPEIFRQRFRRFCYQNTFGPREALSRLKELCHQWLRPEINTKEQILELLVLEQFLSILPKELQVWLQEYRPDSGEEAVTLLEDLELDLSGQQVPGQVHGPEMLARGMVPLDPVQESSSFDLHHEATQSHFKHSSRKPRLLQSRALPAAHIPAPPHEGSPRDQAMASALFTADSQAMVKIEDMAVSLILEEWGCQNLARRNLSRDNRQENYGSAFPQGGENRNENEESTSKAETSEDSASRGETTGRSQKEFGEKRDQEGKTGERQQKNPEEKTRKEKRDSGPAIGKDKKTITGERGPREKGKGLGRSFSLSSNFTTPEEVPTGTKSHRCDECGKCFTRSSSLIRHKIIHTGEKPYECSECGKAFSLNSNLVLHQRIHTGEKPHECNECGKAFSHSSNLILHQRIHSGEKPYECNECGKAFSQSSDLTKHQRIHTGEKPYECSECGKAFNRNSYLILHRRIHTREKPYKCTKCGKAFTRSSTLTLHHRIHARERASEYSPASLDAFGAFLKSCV
Chain of UniProt P49840 (P49840 whole entry, looked up): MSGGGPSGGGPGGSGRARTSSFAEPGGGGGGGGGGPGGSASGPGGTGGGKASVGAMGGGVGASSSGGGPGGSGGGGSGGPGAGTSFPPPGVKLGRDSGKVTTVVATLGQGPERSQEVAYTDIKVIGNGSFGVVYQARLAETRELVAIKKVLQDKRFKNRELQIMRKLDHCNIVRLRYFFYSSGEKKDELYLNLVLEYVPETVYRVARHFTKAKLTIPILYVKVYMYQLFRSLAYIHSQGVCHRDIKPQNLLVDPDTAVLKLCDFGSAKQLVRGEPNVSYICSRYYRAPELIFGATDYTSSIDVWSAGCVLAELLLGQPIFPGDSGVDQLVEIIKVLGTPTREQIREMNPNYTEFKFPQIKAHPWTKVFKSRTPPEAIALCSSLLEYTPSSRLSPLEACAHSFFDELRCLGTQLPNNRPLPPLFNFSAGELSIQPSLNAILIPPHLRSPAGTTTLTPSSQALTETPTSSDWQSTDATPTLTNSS
Chain of UniProt P10515 (P10515 whole entry): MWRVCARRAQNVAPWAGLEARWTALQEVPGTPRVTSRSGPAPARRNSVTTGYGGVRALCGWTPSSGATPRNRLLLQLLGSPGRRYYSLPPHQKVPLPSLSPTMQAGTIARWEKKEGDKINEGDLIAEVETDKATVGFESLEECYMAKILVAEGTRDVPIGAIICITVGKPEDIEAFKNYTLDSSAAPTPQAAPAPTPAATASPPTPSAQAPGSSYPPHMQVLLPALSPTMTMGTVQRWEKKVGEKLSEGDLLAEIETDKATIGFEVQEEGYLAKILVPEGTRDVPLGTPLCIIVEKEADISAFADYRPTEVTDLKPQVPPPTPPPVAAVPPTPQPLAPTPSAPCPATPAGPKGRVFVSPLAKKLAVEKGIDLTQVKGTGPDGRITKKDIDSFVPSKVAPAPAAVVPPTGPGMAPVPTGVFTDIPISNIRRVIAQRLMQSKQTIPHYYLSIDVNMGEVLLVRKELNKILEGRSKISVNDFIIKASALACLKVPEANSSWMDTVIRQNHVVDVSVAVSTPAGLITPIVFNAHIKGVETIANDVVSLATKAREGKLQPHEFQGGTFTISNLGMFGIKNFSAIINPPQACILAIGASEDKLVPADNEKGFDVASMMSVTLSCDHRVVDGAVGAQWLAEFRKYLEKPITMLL

For DLAT (UniProt P10515), the NP40-soluble protein abundance is 1.11 ± 0.22 (concentration: 0.1mM); 1.28 ± 0.39 (concentration: 0.5mM); 1.47 ± 0.56 (concentration: 1mM); 1.85 ± 0.82 (concentration: 2mM); 2.12 ± 1.1 (concentration: 4mM); 2.06 ± 1.1 (concentration: 6mM). Also, the NP40-soluble protein abundance (concentration: 8mM) came to 1.98 ± 0.98 and the NP40-soluble protein abundance (concentration: 10mM) stood at 1.91 ± 0.99.

As to UniProt O75582|A0A0A0MQV2, the NP40-soluble protein abundance (concentration: 0.1mM) turned out to be 1.05 ± 0.079; the NP40-soluble protein abundance (concentration: 0.5mM) came out at 1.06 ± 0.059; the NP40-soluble protein abundance (concentration: 1mM) was 0.965 ± 0.044; the NP40-soluble protein abundance (concentration: 2mM) turned out to be 0.965 ± 0.068; the NP40-soluble protein abundance (concentration: 4mM) turned out to be 0.979 ± 0.083; the NP40-soluble protein abundance (concentration: 6mM) amounted to 0.965 ± 0.056. Moreover, the NP40-soluble protein abundance came out at 0.934 ± 0.031 (concentration: 8mM) and 0.912 ± 0.044 (concentration: 10mM).

With UniProt P49840, the NP40-soluble protein abundance is, setting by setting: (concentration: 0.1mM) 0.981 ± 0.028; (concentration: 0.5mM) 1.03 ± 0.029; (concentration: 1mM) 0.913 ± 0.022; (concentration: 2mM) 0.939 ± 0.02; (concentration: 4mM) 0.921 ± 0.044; (concentration: 6mM) 0.925 ± 0.021. The NP40-soluble protein abundance reads like this: (concentration: 8mM) 0.875 ± 0.051; (concentration: 10mM) 0.888 ± 0.051.

As to NDUFS4 (UniProt O43181), the NP40-soluble protein abundance runs as follows: (concentration: 0.1mM) 1 ± 0.029; (concentration: 0.5mM) 1.047 ± 0.0028; (concentration: 1mM) 1.08 ± 0.053; (concentration: 2mM) 1.12 ± 0.1; (concentration: 4mM) 1.09 ± 0.12; (concentration: 6mM) 1.1 ± 0.12. Moreover, the NP40-soluble protein abundance reads like this: (concentration: 8mM) 1.14 ± 0.18; (concentration: 10mM) 1.1 ± 0.15.

ZKSCAN1 (UniProt P17029): the NP40-soluble protein abundance amounted to 0.9748 ± 0.0051 (concentration: 0.1mM); 0.986 ± 0.034 (concentration: 0.5mM); 0.987 ± 0.047 (concentration: 1mM); 0.958 ± 0.024 (concentration: 2mM); 0.963 ± 0.015 (concentration: 4mM); 0.978 ± 0.026 (concentration: 6mM). Also, the NP40-soluble protein abundance was determined as 1 ± 0.075 (concentration: 8mM) and 0.993 ± 0.041 (concentration: 10mM).
